Sampled rows, rich in hits. Any-hit rate of the full collection: about 8.3%.
RORg inh – blocks mouse ROR gamma transcriptional activity. Drosophila S2 Gal4-RORgamma UAS-luciferase reporter, 20 h. 5.4% of 310,000 active. AID 2551. Potency, µM (doses to about 53.6 µM), without a hit: top-dose activity change, negative = inhibition, usual class: inhibitors; further: potency means the concentration at half of the fitted maximal effect; on the % scale 0 is the no-effect control and ±100 the full control effect; nearly all actives have a fitted effect of over 60% in size
Target sequence (P51450 whole entry, looked up, the tested form may be a part): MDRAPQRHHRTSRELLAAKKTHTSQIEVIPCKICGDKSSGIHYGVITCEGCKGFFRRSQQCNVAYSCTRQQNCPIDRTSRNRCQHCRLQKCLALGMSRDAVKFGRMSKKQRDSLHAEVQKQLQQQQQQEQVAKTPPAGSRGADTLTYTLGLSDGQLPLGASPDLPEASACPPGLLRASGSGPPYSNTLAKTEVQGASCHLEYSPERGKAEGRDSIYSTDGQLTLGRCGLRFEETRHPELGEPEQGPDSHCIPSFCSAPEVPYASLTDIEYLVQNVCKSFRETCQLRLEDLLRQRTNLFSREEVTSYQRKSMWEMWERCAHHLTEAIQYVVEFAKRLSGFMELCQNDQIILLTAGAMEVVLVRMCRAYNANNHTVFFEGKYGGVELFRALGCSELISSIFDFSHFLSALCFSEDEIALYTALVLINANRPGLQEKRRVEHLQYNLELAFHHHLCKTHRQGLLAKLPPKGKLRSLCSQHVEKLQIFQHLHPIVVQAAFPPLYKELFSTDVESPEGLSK
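ROR gamma transcriptional activity was tracked as Gal4-UAS luciferase output in stably transfected Drosophila Schneider cells, with compound added 1 hr before 700 uM copper sulfate induction and a 20 hr ambient-temperature incubation.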
SW480 rereplic – induces DNA re-replication in SW480 colon adenocarcinoma cells | 1.8% of 340,000 active | SW480 DNA re-replication, Hoechst DNA content imaging, 48 h | AID 624297 | Potency, µM (series often up to 46.1 µM), without a hit: at the top dose re-replication activation, most hits filed as activators; further: potency means the concentration at half of the fitted maximal effect; % of control where 0% means no effect; nearly all actives have a fitted effect of over 55% in size
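250 cells/well; 23 nL cpd via pin tool; 48 hr, 37 C, 5% CO2; Hoechst 40 min; imager read of total nuclear intensity, ex 405/em 500-530 nm.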
BCR signal inh – inhibitors of chronic active B-cell receptor signaling; ABC-DLBCL IkBa-CBG/CBR reporter, luminescence ratio, 4 h; 0.05% of 340,000 active; Potency, µM (highest dose often 46.1 µM), for the others: at the highest dose activity change, negative = inhibition, hits mostly inhibitors; active means well fitted inhibition curve with a large enough effect in the signal ratio, with a control signal flat, not every such curve was filed as active; inconclusive means small, poorly fitted or top-dose-only effect, or effect the other way, or a change in a side signal; the % refers to the signal ratio;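 further: potency means the concentration at half of the fitted maximal effect; plate controls were basal doxycycline-induced cells for no effect and cells given 10 µM MG132 for full effect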
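Concentration-response series (up to 46 uM) were applied to TMD8 dual-reporter cells for 4 h at 37C with doxycycline. Green/red ratio, after filter-overlap correction, defined %Activity; red signal alone was normalised to basal cells and zero luminescence.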
Gal4-VP16 FLuc – inhibits Gal4-VP16 luciferase reporter, ROR gamma counter-screen; Drosophila S2 Gal4-VP16 UAS-luciferase, luminescence, 20 h; Potency, µM (doses to about 53.6 µM), for the others: at the top dose activity, negative = inhibition, hits mostly inhibitors; 3.5% of 310,000 active;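 further: Gal4-VP16 expression switched on by copper sulfate through the metallothionein promoter; potency means the concentration at half of the fitted maximal effect; on the % scale 0 is the no-effect control and ±100 the full control effect; nearly all actives have a fitted effect of over 50% in size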
Giardia killer – Giardia lamblia killing; activity change, % at 7.66 µM, hits read low; 0.15% of 340,000 active; Giardia lamblia trophozoite viability; in the data active means activity change below about -80%; inconclusive means between about -30% and that limit;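 further: parasites exposed to compound for two days anaerobically before the ATP read; on the % scale 0 is the no-effect control and ±100 the full control effect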
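Media and compound were dispensed first, then trophozoites at 100 cells/well; plates sat 48 hrs at 37 deg C without oxygen before ATP luminescence reagent was added and read after 15-30 min at room temperature.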
MCF10A rerep – DNA re-replication induction in MCF 10a cells | 2.9% of 350,000 active | Potency, µM (series often up to 46.1 µM), inactives show at the top dose activity, positive = re-replication, most hits filed as activators | MCF 10A DNA re-replication, Hoechst nuclear intensity, 48 h | AID 624296; further: potency means the concentration at half of the fitted maximal effect; % of control where 0% means no effect; nearly all actives have a fitted effect of over 50% in size
* hit, by the source's call; u = inconclusive; x = no result given; [ ] = dose if it differs, or a comment. Unless noted, the call rests on the fitted dose curve; in most records, active means well fitted curve in the direction sought with a large enough effect; inconclusive means small, poorly fitted or top-dose-only effect, or another doubt; inactive means no such curve, though single readings can be large; an effect the other way counts as inactive or inconclusive.

SMILES	RORg inh	SW480 rereplic	BCR signal inh	Gal4-VP16 FLuc	Giardia killer	MCF10A rerep
COC(=O)c1c(C)oc2ccc(N(C(=O)c3ccncc3)S(=O)(=O)c3ccc4ccccc4c3)cc12	u	-1.7%	u	3.55µM*	1.6	3.26µM*
Cc1onc(-c2c(Cl)cccc2Cl)c1C(=O)Nc1nccs1	10µM*	-2.0%	7.6%	u	-1.9	29.9%
COCCNC(=S)N/N=C(\C)c1ccc(-n2ccnc2)cc1	6.31µM*	7.08µM*	-1.9%	7.08µM*	-9.4	16.4%
Cc1cccc(C=Nc2ccccc2C(N)=O)c1	38.5%	5.8µM*	u	-8.3%	-24.1	3.66µM*
CN(C)CC(C(=O)c1ccccc1)c1ccccc1 (centres undefined)	7.08µM*	24.8%	u	7.08µM*	u	2.59µM*
O=C(COc1ccccc1)Nc1nccs1	12.6µM*	-2.5%	u	u	-1.1	-2.7%
Cc1cccc(NC(=S)NCCO)c1C	-15.5%	-14.8%	1.3%	-5.1%	-11.0	-3.0%
O=C(O)c1cccc(COc2ccc3c(c2)CCC3)c1	0.4%	-124.1%	u	5.9%	-15.6	-0.7%
O=[N+]([O-])c1ccc(-c2ccc(/C=N/Nc3nc(N4CCCC4)nc(N4CCCC4)n3)o2)cc1	u	u	-10.2%	-9.9%	-5.9	u
CCCC[C@@H]1CNC(=S)N1CCCc1cc(OC)c(OC)c(OC)c1	8.91µM*	-32.1%[9.22 µM]	2.6%	u	-4.3	-0.9%
Nc1c(C2CCCCC2)c(=O)on1C(=O)c1ccccc1	x	6.1%	x	x	-4.0	14.6µM*
Cc1ccc(N/C(C(Cl)=C(Cl)Cl)=C(/Cl)[N+](=O)[O-])c(C)c1	u	u	-8.9%	-12.6%	-94.4*	-2.2%
COc1ccc(C2CC(c3ccccc3)=NN2c2ccc(S(N)(=O)=O)cc2)cc1OC (centres undefined)	7.9%	23.1µM*	u	-3.6%	-12.6	16.4µM*
Oc1ccc(/C=N/Nc2ccnc3cc(Cl)ccc23)c(O)c1	-31.2%	u	12.8%	-11.8%	-3.4	u
C1=Nc2ccccc2CN1c1ccccc1	5.4%	-0.9%	10.5%	-9.8%	-6.7	20.9%
Cc1nc2cc(Nc3ccncc3)ccc2s1	-12.4%	-5.4%	0.9%	-0.2%	-12.7	-2.0%
COc1ccc(CCCC(=O)NCCc2ccccc2)c(C)c1	38.6%	-8.1%	u	-12.5%	-9.2	2.5%
Cc1nc2ccc(N=NC3=C(O)CC(C)(C)CC3=O)cc2s1	-34.6%	2.0%	1.3%	-29.7%	0.6	10.5%
C/C(=N\O)C1CCCCC1	-3.2%	x	0.0%	-13.5%	x	x
CC(C)Nc1nc(NC(C)C)nc(N(C#N)CCOc2ccc(Cl)cc2Cl)n1	u	u	u	u	-11.1	18.4µM*
COc1ccc2cc(C(=O)N3CCN(c4ccccc4OC)CC3)[nH]c2c1	14.9%	8.7%	-11.7%	9.8%	u	u
COc1cc([N+](=O)[O-])cc(/C=N/NC(=O)Cn2nccc2C)c1O	3.55µM*	16.4µM*	20.0%	u	22.8	18.4µM*
Cc1cc(Br)c(S(=O)(=O)n2nnc3ccccc32)cc1C	-35.5%	u	-6.5%	-9.1%	11.0	10.3µM*
CC(=O)Nc1ccc(SCC(=O)Nc2ccc(Cl)cn2)cc1	9.9%	-2.3%	u	11.5%	3.9	3.1%
Cc1cccc(-n2c(C)cc(/C=N/NC(=O)c3cccc([N+](=O)[O-])c3C)c2C)c1	7.94µM*	u	1.0%	u	9.9	u
SMILES	RORg inh	SW480 rereplic	BCR signal inh	Gal4-VP16 FLuc	Giardia killer	MCF10A rerep
COc1ccc(OCc2n[nH]c(=S)n2-c2ccc(C)cc2)cc1	2.24µM*	1.8%	u	u	-28.7	3.8%
CN1C(=O)/C(=C/c2ccccc2Cl)Sc2ccc(C(=O)NCc3cccnc3)cc21	37.4%	-4.9%	u	-9.6%	3.0	20.6µM*
CC(=NNc1nc2ccccc2o1)c1cc2ccccc2cn1	x	13µM*	x	x	9.8	u
Cc1ccc(C(=O)NCC(c2cccs2)S(=O)(=O)c2cccs2)cc1 (centres undefined)	x	x	3.7%	x	x	x
CN(C)CCCn1c2c3ccccc3ccc2c2oc(=O)c3ccccc3c21	x	18.4µM*	x	x	-2.7	3.66µM*
O=C(CCNC(=O)c1ccc([N+](=O)[O-])cc1)Nc1ccccc1N1CCCCC1	x	-13.9%	-1.0%	x	-11.0	-5.7%
COc1ccc(OC)c(/C=C/C(=O)OCC(=O)NC2CCCCCCC2)c1	x	-4.2%	8.2%	x	u	14.2%
Cc1ccc(C(=O)NN2C(=O)C3C4C=CC([C@@H]3C2=O)C42CC2)cc1 (some centres undefined)	13.2%	-21.4%	-1.8%	-3.4%	-11.9	5.5%
CCc1cccc(NC(=S)N2CCC(c3ccccc3)C2)c1 (centres undefined)	7.08µM*	20.9%	1.0%	10µM*	-0.6	-10.8%
COc1ccc2c(c1)O[C@H](c1ccc3c(c1)OCO3)[C@@H](OC(=O)NS(=O)(=O)c1ccc(F)cc1)C2=O	-0.5%	x	x	6.8%	x	x
c1ccc(-c2cn(-c3ccccc3)c3ncnc(N4CCN(c5ccccc5)CC4)c23)cc1	x	x	-5.1%	x	x	x
O=C(COc1cccc2ccccc12)Nc1cc(Cl)ccc1C(=O)O	-35.8%	0.7%	0.3%	u	-12.4	6.51µM*
Cc1nc(Nc2nc(CSc3ccc(Cl)cc3)cc(=O)[nH]2)nc2ccccc12	-2.2%	u	-2.0%	-4.3%	-3.9	11.5%
O=C(N/N=C/c1ccccc1O)C1(O)c2ccccc2-c2ccccc21	0.562µM*	u	0.0%	0.794µM*	-5.2	u
CC(=O)c1ccc(S(=O)(=O)N(C)CCCC(=O)N(C)Cc2c(F)cccc2Cl)cc1	-9.0%	-5.6%	11.7%	4.5%	15.7	-11.1%
CCN(CC(=O)Nc1ccc(OC)cc1)CC(=O)Nc1ccc(Br)cc1F	21.8%	-25.9%	-16.5%	3.0%	5.2	-26.1%
O=S(=O)([N-]c1nc2ccccc2nc1-[n+]1ccccc1)c1ccc(F)cc1	35.2%	-0.1%	-0.1%	-0.4%	10.9	0.1%
